Results filed as inconclusive are left out. Calls of active or inactive are those of the source. Rule for the calls: active = hit-call score of the fitted dose curve at least 0.9, where 1 is the maximum; inconclusive = response in the unintended direction; inactive = score below 0.9.
target: PGR (gene 5241) (UniProt P06401); test: NVS_NR_hPR: NovaScreen (NVS) Nuclear Receptor Binding Assay for human Progestron Receptor (PR) (AID 2283360);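 note: active means loss of bound radioligand signal versus DMSO baseline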
Sequence (P06401 whole entry, looked up): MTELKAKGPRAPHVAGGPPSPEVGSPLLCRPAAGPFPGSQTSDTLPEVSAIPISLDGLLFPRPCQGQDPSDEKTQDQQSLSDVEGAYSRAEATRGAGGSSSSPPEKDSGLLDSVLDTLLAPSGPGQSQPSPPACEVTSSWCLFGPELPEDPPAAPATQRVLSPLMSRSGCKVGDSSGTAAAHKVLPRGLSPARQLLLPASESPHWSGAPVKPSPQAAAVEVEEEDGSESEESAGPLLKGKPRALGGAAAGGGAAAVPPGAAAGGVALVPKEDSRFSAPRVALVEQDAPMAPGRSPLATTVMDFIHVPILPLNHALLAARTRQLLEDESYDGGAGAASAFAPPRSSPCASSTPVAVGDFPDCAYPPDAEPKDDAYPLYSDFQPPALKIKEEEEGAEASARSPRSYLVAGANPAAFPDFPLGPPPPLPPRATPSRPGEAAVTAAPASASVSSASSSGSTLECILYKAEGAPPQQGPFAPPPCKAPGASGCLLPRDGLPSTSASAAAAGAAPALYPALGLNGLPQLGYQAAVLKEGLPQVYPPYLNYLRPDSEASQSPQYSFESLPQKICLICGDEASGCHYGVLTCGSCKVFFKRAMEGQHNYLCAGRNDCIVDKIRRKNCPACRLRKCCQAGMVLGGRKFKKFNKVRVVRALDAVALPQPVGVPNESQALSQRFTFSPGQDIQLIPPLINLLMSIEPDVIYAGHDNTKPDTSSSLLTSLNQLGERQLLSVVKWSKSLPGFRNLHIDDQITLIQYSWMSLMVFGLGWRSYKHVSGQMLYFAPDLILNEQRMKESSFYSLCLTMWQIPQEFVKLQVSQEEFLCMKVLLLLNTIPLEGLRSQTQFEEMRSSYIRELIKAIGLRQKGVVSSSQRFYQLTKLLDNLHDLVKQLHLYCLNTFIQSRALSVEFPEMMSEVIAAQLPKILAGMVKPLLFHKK
Method: NVS_NR_hPR is a biochemical, single-readout assay that uses extracted gene-proteins from T47D in a cell-free assay. Measurements were taken 18 hours after chemical dosing in a 96-well plate.NVS_NR_hPR is one of one assay component(s) measured or calculated from the NVS_NR_hPR assay. It is designed to make measurements of radioligand binding, a form of binding reporter, as detected with scintillation counting signals by Lysate-based radiodetection technology.Data from the assay component NVS_NR_hPR was analyzed into 1 assay endpoint. This assay endpoint, NVS_NR_hPR, was analyzed in the positive analysis fitting direction relative to DMSO as the negative control and baseline of activity. Using a type of binding reporter, loss-of-signal activity can be used to understand changes in the binding as they relate to the gene PGR. Furthermore, this assay endpoint can be referred to as a primary readout, because the performed assay has only produced 1 assay endpoint. To generalize the intended target to other relatable targets, this assay endpoint is annotated to the nuclear receptor intended target family, where the subfamily is steroidal.
Binding assays used specific radioligands (tritiated, iodinated) with non-radioactive competitive displacement ligands in agonist or antagonist protocols (as indicated) and various reference compounds and inhibitors to titrate specific binding to receptors and transporters. Most enzyme assays (CYPs, kinases, phosphatases, proteases, HDACs) used recombinant protein and specific substrates (fluorescence mostly, some colorimetric and radioactive) and inhibitors, followed by a biochemical separation of substrate and product. All assays for the biochemical HTS were initially run in duplicate at a single concentration (10 uM for CYP450 assays and 25 uM for all others). […] Each assay was run with positive and negative controls, and concurrent controls on every plate. The follow-up (secondary) screen tested active chemical-pairs in concentration series, as well as a few additional assays not tested in the primary screen, some selected negative inactives, and several cases re-run in the concentration series for confirmatory purposes.

| SMILES | outcome | AC50 |
| --- | --- | --- |
| CC(C)(O)C(=O)Nc1ccc([N+](=O)[O-])c(C(F)(F)F)c1 | inactive | – |
| Cc1ccccc1[N+](=O)[O-] | inactive | – |
| C[C@]12CCC(=O)C=C1CC[C@@H]1[C@@H]2CC[C@]2(C)C(=O)CC[C@@H]12 | – | 8.27 µM (active) |
| CC(C)(c1ccccc1)c1ccc(O)cc1 | – | 13.9 µM (active) |
| C[C@]12CCC(=O)C=C1CC[C@@H]1[C@@H]2CC[C@@]2(C)[C@H]1CC[C@]2(C)O | – | 0.175 µM (active) |
| Oc1ccc(Cl)cc1Cl | inactive | – |
| O=NN(c1ccccc1)c1ccccc1 | inactive | – |
| Oc1c(Cl)c(Cl)c(Cl)c(Cl)c1Cl | inactive | – |
| CCC(=O)O[C@H]1CC[C@H]2[C@@H]3CCC4=CC(=O)CC[C@]4(C)[C@H]3CC[C@]12C | – | 1.04 µM (active) |
| Oc1ccc(C(c2ccc(O)cc2)(C(F)(F)F)C(F)(F)F)cc1 | – | 1.32 µM (active) |
| CCC(C)(c1ccc(O)cc1)c1ccc(O)cc1 | – | 10.2 µM (active) |
| O=C(N[C@H]1CN2CCC1CC2)c1cc2ccoc2cn1 | inactive | – |
| Cc1ccc(O)c(C)c1 | inactive | – |

Source: PubChem BioAssay (EPA / NIEHS)
